In PubChem BioAssay (Tox21):
Records with an inconclusive call do not appear. The source made the active and inactive calls. Calls follow the shape of the full dose curve.

Key:
[1] = target: Acetylcholinesterase (Homo sapiens) (UniProt P22303); assay: Acetylcholinesterase (AChE) small molecule antagonists: colormetric cell-based qHTS assay (AID 1347395); settings: SH-SY5Y cells AChE activity, colorimetric (Ellman); series mostly up to 115 µM; also: nearly all actives have a fitted effect of over 30% in size; also: potency is read from the fitted curve at half-maximal effect
Method in brief: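 Colorimetric read-out: DTNB detects thiocholine released when cellular AChE in SH-SY5Y cells hydrolyses acetylthiocholine. Cells attached overnight, received compound for 30 min at 37 C, then substrate mix for 90 min at 37 C.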

[2] = target: Acetylcholinesterase (Homo sapiens) (UniProt P22303); assay: Acetylcholinesterase (AChE) small molecule antagonists: enzyme-based qHTS assay (AID 1347397); settings: Potency: AChE enzyme activity inhibition; outcome: AChE enzyme activity inhibition; series mostly up to 115 µM; also: nearly all actives have a fitted effect of over 55% in size; also: potency is read from the fitted curve at half-maximal effect
Method in brief: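 First, recombinant human AChE (50 mU/mL as dispensed) received test compound or DMSO. Second, plates stood 30 min at room temperature. Third, DTNB and acetylthiocholine were added, followed by 10 min at room temperature and colorimetric detection.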

[3] = target: Acetylcholinesterase (Homo sapiens) (UniProt P22303); assay: Acetylcholinesterase (AChE) small molecule antagonists: fluorescence cell-based qHTS assay (AID 1347398); settings: SH-SY5Y cells; Potency: AChE activity; outcome: AChE activity; series mostly up to 115 µM; also: nearly all actives have a fitted effect of over 50% in size; also: potency is read from the fitted curve at half-maximal effect
Method in brief: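 Homogeneous quantitative HTS format. SH-SY5Y cells seeded at 2,000 per well settle overnight at 37 C. Compound pretreatment runs 30 min (37 C, 5% CO2); substrate/probe mix then reacts 40 min at RT before reading 490/520 nm.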

[4] = target: Acetylcholinesterase (Homo sapiens) (UniProt P22303); assay: Acetylcholinesterase (AChE) small molecule antagonists: enzyme-based qHTS assay with human liver microsomes (AID 1347399); settings: Potency: qHTS inhibition; outcome: qHTS inhibition; series mostly up to 115 µM; also: nearly all actives have a fitted effect of over 60% in size
Method in brief: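 Recombinant human AChE (50 mU/mL in the enzyme mix) and human liver microsomes (0.25 mg/mL final) were preincubated with compound and NADPH (0.25 mg/mL final) for 30 min at 37 C. Acetylthiocholine/DTNB was then added; thiocholine was read colorimetrically after 10 min at room temperature.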
% is scaled to controls: 0 for no effect and ±100 for the full control effect.

Sequence of Acetylcholinesterase (Homo sapiens) (P22303 whole entry, looked up): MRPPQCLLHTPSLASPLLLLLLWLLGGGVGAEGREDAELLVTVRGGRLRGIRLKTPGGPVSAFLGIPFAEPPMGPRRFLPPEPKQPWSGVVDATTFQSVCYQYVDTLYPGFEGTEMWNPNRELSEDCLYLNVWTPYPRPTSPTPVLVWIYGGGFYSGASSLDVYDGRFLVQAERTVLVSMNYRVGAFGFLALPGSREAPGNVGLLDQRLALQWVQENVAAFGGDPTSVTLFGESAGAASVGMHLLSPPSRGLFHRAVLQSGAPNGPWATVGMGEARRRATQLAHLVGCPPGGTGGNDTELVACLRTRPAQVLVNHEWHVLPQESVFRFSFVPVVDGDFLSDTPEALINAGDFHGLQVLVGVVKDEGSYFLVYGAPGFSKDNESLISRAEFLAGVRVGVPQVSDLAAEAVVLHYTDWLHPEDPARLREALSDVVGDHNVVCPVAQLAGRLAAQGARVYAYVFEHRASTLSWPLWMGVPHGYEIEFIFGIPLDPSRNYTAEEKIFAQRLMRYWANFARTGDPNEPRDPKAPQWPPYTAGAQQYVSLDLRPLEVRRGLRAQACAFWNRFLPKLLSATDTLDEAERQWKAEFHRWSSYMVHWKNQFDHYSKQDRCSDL

O=S(=O)(O)CCN1CCN(CCO)CC1
inactive: Potency [1] | Potency [2] | Potency [3] | Potency [4]

CCOC(=O)C(=O)OCC
inactive: Potency [1] | Potency [2] | Potency [3] | Potency [4]

O=C(O)CNC(=O)CNC(=O)CNC(=O)CSC(=O)c1ccccc1
inactive: Potency [1] | Potency [2] | Potency [3] | Potency [4]

CCc1cccc(C)c1N(C(=O)C(=O)O)C(C)COC (centres undefined)
inactive: Potency [1] | Potency [2] | Potency [3] | Potency [4]

Nc1ccc(C(=O)OCCCOC(=O)c2ccc(N)cc2)cc1
inactive: Potency [1] | Potency [2] | Potency [3] | Potency [4]

Cc1cccc(C)n1
inactive: Potency [1] | Potency [2] | Potency [3] | Potency [4]

Cc1ccc(Cl)c(OCC(O)CNC(C)(C)C)c1 (centres undefined)
inactive: Potency [1] | Potency [2] | Potency [3] | Potency [4]

C=CC(=C)CCCC(C)(C)OC(C)=O
inactive: Potency [1] | Potency [2] | Potency [3] | Potency [4]

Cc1nc(C)nc(N2C[C@@H](C)N(c3ccnc([C@@H](C)O)n3)[C@@H](C)C2)n1
inactive: Potency [1] | Potency [2] | Potency [3] | Potency [4]

CCCCN1C(=O)[C@@H]([C@H](O)C2CCCCC2)NC(=O)C12CCN(Cc1ccc(Oc3ccc(C(=O)O)cc3)cc1)CC2
inactive: Potency [1] | Potency [2] | Potency [3] | Potency [4]

CC(C)COC(=O)C(C)C
inactive: Potency [1] | Potency [2] | Potency [3] | Potency [4]

Nc1ccc2ccccc2c1S(=O)(=O)O
inactive: Potency [1] | Potency [2] | Potency [3] | Potency [4]

CC(=O)Nc1cccc(C)c1
inactive: Potency [1] | Potency [2] | Potency [3] | Potency [4]

O=S1(=O)CCCC1
inactive: Potency [1] | Potency [2] | Potency [3] | Potency [4]

CC(=O)Nc1ccc(S(N)(=O)=O)cc1
inactive: Potency [1] | Potency [2] | Potency [3] | Potency [4]

NNc1nc(-c2ccc(N)cc2)cs1
inactive: Potency [1] | Potency [2] | Potency [3] | Potency [4]

NC(=O)N1c2ccccc2CC(=O)c2ccccc21
inactive: Potency [1] | Potency [2] | Potency [3] | Potency [4]

CCOC(=O)CC(C)O (centres undefined)
inactive: Potency [1] | Potency [2] | Potency [3] | Potency [4]

Clc1ccc(C(Cn2ccnc2)OCc2ccc(Sc3ccccc3)cc2)c(Cl)c1 (centres undefined)
inactive: Potency [1] | Potency [2] | Potency [3] | Potency [4]

Clc1ccc2nsnc2c1NC1=NCCN1
inactive: Potency [1] | Potency [2] | Potency [3] | Potency [4]

CCOc1ccc(N)c([N+](=O)[O-])c1
inactive: Potency [1] | Potency [2] | Potency [3] | Potency [4]

C[C@@H]1C[C@H]2[C@@H]3CCC4=CC(=O)C=C[C@]4(C)[C@@]3(F)[C@@H](O)C[C@]2(C)[C@@]1(O)C(=O)CO
inactive: Potency [1] | Potency [2] | Potency [3] | Potency [4]

COc1cccc(OC)c1
inactive: Potency [1] | Potency [2] | Potency [3] | Potency [4]

COC(=O)c1ccccc1Cl
inactive: Potency [1] | Potency [2] | Potency [3] | Potency [4]

CC(C)(C)c1cc(CCC(=O)NCCCCCCNC(=O)CCc2cc(C(C)(C)C)c(O)c(C(C)(C)C)c2)cc(C(C)(C)C)c1O
inactive: Potency [1] | Potency [2] | Potency [3] | Potency [4]

OC(C#CCN1CCCC1)(c1ccccc1)c1ccccc1
inactive: Potency [1] | Potency [2] | Potency [3] | Potency [4]

c1ccc2sc(SN(C3CCCCC3)C3CCCCC3)nc2c1
inactive: Potency [1] | Potency [2] | Potency [3] | Potency [4]

COc1cc2nc(N(C)CCCNC(=O)C3CCCO3)nc(N)c2cc1OC (centres undefined)
inactive: Potency [4]
active: Potency [1] 17.4 µM | Potency [2] 24.5 µM | Potency [3] 15.5 µM

COC(C)OC
inactive: Potency [1] | Potency [2] | Potency [3] | Potency [4]

N=C1N=C(N)c2ccccc21
inactive: Potency [1] | Potency [2] | Potency [3] | Potency [4]

CC(C)=CCC/C(C)=C/C#N
inactive: Potency [1] | Potency [2] | Potency [3] | Potency [4]

CC(=O)NO
inactive: Potency [1] | Potency [2] | Potency [3] | Potency [4]

CCCO
inactive: Potency [1] | Potency [2] | Potency [3] | Potency [4]

CNC(=O)c1cnn(-c2nc(N)c3ncn([C@@H]4O[C@H](CO)[C@@H](O)[C@H]4O)c3n2)c1
inactive: Potency [1] | Potency [2] | Potency [3] | Potency [4]

NC(=O)c1c(Cl)cccc1Cl
inactive: Potency [1] | Potency [2] | Potency [3] | Potency [4]

CC(S)C(C)S (centres undefined)
inactive: Potency [1] | Potency [2] | Potency [3] | Potency [4]

COC(=O)/C=C\C(=O)O
inactive: Potency [1] | Potency [2] | Potency [3] | Potency [4]

CCCCC1=NC2(CCCC2)C(=O)N1Cc1ccc(-c2ccccc2-c2nn[nH]n2)cc1
inactive: Potency [1] | Potency [2] | Potency [3] | Potency [4]

C[C@H](CCC(=O)NCC(=O)O)[C@H]1CC[C@H]2[C@@H]3[C@H](O)C[C@@H]4C[C@H](O)CC[C@]4(C)[C@H]3C[C@H](O)[C@]12C
inactive: Potency [1] | Potency [2] | Potency [3] | Potency [4]

C=Cc1ccc(C=C)cc1
inactive: Potency [1] | Potency [2] | Potency [3] | Potency [4]

CCCCCCCCCCCCCCN(C)C
inactive: activity, negative = inhibition [1] 0.601% [at 23.6 µM] | activity change, negative = inhibition [2] 0.242% [at 23.6 µM] | activity change, negative = inhibition [3] 2.04% [at 23.8 µM] | activity change, negative = inhibition [4] 0.379% [at 23.6 µM]

O=C(CC(=O)C(F)(F)F)c1ccccc1
inactive: Potency [1] | Potency [2] | Potency [3] | Potency [4]

C=CC(C)(CCC=C(C)C)OC(=O)C(C)C (centres undefined)
inactive: Potency [1] | Potency [2] | Potency [3] | Potency [4]

OCCN1CCOCC1
inactive: Potency [1] | Potency [2] | Potency [3] | Potency [4]

C=C1CCC2CC1C2(C)C (centres undefined)
inactive: Potency [1] | Potency [2] | Potency [3] | Potency [4]

CCC1Nc2cc(Cl)c(S(N)(=O)=O)cc2S(=O)(=O)N1 (centres undefined)
inactive: Potency [1] | Potency [2] | Potency [3] | Potency [4]

CCN(CC)C(C)=O
inactive: Potency [1] | Potency [2] | Potency [3] | Potency [4]

CC(=O)CC(=O)OC(C)(C)C
inactive: Potency [1] | Potency [2] | Potency [3] | Potency [4]

Cc1c(C(=O)NN2CCCCC2)nn(-c2ccc(Cl)cc2Cl)c1-c1ccc(Cl)cc1
inactive: Potency [1] | Potency [2] | Potency [3] | Potency [4]

Cc1c(N=C=O)cccc1N=C=O
inactive: Potency [1] | Potency [2] | Potency [3] | Potency [4]

O=C(O)Cc1ccc(CCNS(=O)(=O)c2ccc(Cl)cc2)cc1
inactive: Potency [1] | Potency [2] | Potency [3] | Potency [4]

CCCCCCCCN(C)CCCCCCCC
inactive: Potency [1] | Potency [2] | Potency [3] | Potency [4]

Nc1nc(=O)n([C@@H]2O[C@H](CO)[C@@H](O)[C@@H]2F)cc1I
inactive: Potency [1] | Potency [2] | Potency [3] | Potency [4]

N#CCCOCCOCCC#N
inactive: Potency [1] | Potency [2] | Potency [3] | Potency [4]

O=C1CCCCCO1
inactive: Potency [1] | Potency [2] | Potency [3] | Potency [4]

O=C1C(=O)c2ccccc2C(O)=C1C1CCC(c2ccc(Cl)cc2)CC1 (centres undefined)
inactive: Potency [1] | Potency [2] | Potency [3] | Potency [4]

C=CC(C)(CCC=C(C)C)OC(=O)CC(C)C (centres undefined)
inactive: Potency [1] | Potency [2] | Potency [3] | Potency [4]

O=C(O)C(O)[C@H](O)[C@@H](O)[C@H](O)[C@H](O)CO (some centres undefined)
inactive: Potency [1] | Potency [2] | Potency [3] | Potency [4]

CC(=O)N[C@@H](CC(C)C)C(=O)O
inactive: Potency [1] | Potency [2] | Potency [3] | Potency [4]

O=C(O)c1ccc(CO)o1
inactive: Potency [1] | Potency [2] | Potency [3] | Potency [4]

N[C@@H](CSCCCO)C(=O)O
inactive: activity, negative = inhibition [1] -1.97% [at 23.6 µM] | activity change, negative = inhibition [2] 1.52% [at 23.6 µM] | activity change, negative = inhibition [3] 1.96% [at 23.8 µM] | activity change, negative = inhibition [4] -0.67% [at 23.6 µM]

CC(C)Nc1ccc(NC(C)C)c2c1C(=O)c1ccccc1C2=O
inactive: Potency [1] | Potency [2] | Potency [3] | Potency [4]

O=C(CCCCCCC(=O)Nc1ccccc1)NO
inactive: Potency [1] | Potency [2] | Potency [3] | Potency [4]

N[C@H]1C(O)O[C@H](CO)[C@@H](O)[C@@H]1O (some centres undefined)
inactive: Potency [1] | Potency [2] | Potency [3] | Potency [4]

COc1ccc(S(=O)(=O)N2c3ccc(Cl)cc3[C@@](O)(c3ccccc3Cl)[C@H]2C(=O)N2CCC[C@@H]2C(N)=O)cc1OC
inactive: Potency [1] | Potency [2] | Potency [3] | Potency [4]

COC(=O)C1=C(C)NC(C)=C(C(=O)OC(C)C)C1c1cccc2nonc12 (centres undefined)
inactive: Potency [1] | Potency [2] | Potency [3] | Potency [4]

O=C(O)CO
inactive: Potency [1] | Potency [2] | Potency [3] | Potency [4]

CC1=CC(=O)[C@H]2C[C@@H]1C2(C)C
inactive: Potency [1] | Potency [2] | Potency [3] | Potency [4]

C/C=C(/C(=C/C)c1ccc(OC(C)=O)cc1)c1ccc(OC(C)=O)cc1
inactive: Potency [1] | Potency [2] | Potency [3] | Potency [4]

CS(C)=O
inactive: Potency [1] | Potency [2] | Potency [3] | Potency [4]

CC(C)C(OC(=O)c1ccccc1)C(C)(C)COC(=O)c1ccccc1 (centres undefined)
inactive: Potency [1] | Potency [2] | Potency [3] | Potency [4]
